This note sets out measurements from the supplement of paper PMC11417369.

± gives the standard deviation of the averaged measurements. Whole data set: some 25,000 sequences, median “ln(normalized median fluorescence intensity)” near 8.6, cut for the highest 2% near 10. The full list was thinned out, with the highest values kept by preference.

In the experiment the test system is PfAP2-EXP AP2 domain (GST-tagged). In words: gcPBM binding intensity (ln(normalized median fluorescence intensity)); higher = stronger DNA binding. The method, boiled down: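 GST-tagged P. falciparum DNA-binding domains produced in E. coli were incubated for 1 h on an Agilent 4 × 180k array of primer-extended double-stranded 36-bp intergenic genomic probes with negative controls. Binding intensity is the highest Masliner-normalised natural-log median intensity across replicate spots of either probe orientation, with bound protein detected by Alexa488 anti-GST antibody at 488 nm.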
For the sequence “AAAAAATTAAAAATCACACATAAATATATATAAAAA [CACACA_site4192]”, the “gcPBM binding intensity (ln)” value is 8.45 ± 0.4.
For “AAGAAAAAAAAAAAAACACACATATATATATATATA [CACACA_site2027]” the value was 10.2 ± 0.13; for “AGGATATGCAGACACACACACATATAGATTTATATA [CACACA_site7100]”, 8.41 ± 0.48; for “ATAAAAACATAAAAATGTACATATATATATATATAT [XGTACX_site7165]”, 10.1 ± 0.25.
As to “ATATTAATATACATATGTACATATATATATATATAT [XGTACX_site7425]”, the “gcPBM binding intensity (ln)” value turned out to be 10.2 ± 0.24.
For “TTTGCCATATGACACACACACATGTAAACCCCCTTT [CACACA_site6873]” the value was 9.41 ± 0.45.
For “AAAAAAAAGGAAAATAAAAATAAAAAAAAATAATAA [XGTACX_negctrl_site601]” the value was 8.53 ± 0.52; for “ATCTCTTATATATTCACACACATATATATAATTATA [CACACA_site1502]”, 8.85 ± 0.42; for “TAATTTCTTATGTATTGTACATATAATATATGATAT [XGTACX_site4898]”, 8.52 ± 0.41.
The same measure for “CATTATAAGAAACACACACACATATATATATATATA [CACACA_site1051]”: 10.2 ± 0.47.
Regarding “CATATGATATTATTTTGTACTTATTACAAATATGAA [XGTACX_site7929]”, the “gcPBM binding intensity (ln)” value is 8.4 ± 0.42.
The same measure for “ATATATATATATATATGTACATATTTTTGTTTGATG [XGTACX_site51]”: 10.2 ± 0.81; for “CATATAAAAAGACACACACACACATATATATATATA [CACACA_site940]”: 10.3 ± 0.18.
The same measure for “TACAAAAAAAGATGATGTACAATGAAAAATAAGAAA [XGTACX_site5840]”: 9.18 ± 0.37; for “AAAAAAAAAAAAGAAAAATATATATATAAATAAATA [GTGCAC_negctrl_site569]”: 8.29 ± 0.67.
As to “TTTTTTTTTTTTGAAGTGCATTACTTTTTTTGTATT [GTGCAC_site9811]”, the “gcPBM binding intensity (ln)” value is 8.5 ± 0.23.
Take “AAAAAATGGATGATCACACACTTCATAAAAATTGCA [CACACA_site5256]”: the “gcPBM binding intensity (ln)” value turned out to be 8.46 ± 0.49.
As for AATATTTTATTTTGGGTGCAAAAGAATATTATTTCA, the “gcPBM binding intensity (ln)” value was found to be 8.34 ± 0.071.
For “TTAAAAAAAATATAATGTACTTGTAGAATTATATTT [XGTACX_site6220]” the value was 8.09 ± 0.26.
For AGAGGGGAAAACATGATGCACTAGTATAACCAAGAA the value was 9.22 ± 0.34; for “ATTAATTATGTATTTCAACAAAGAAGTGTTATATAT [GTGCAC_negctrl_site215]”, 8.49 ± 0.35; for “AAACAAAATATGGTTCATGAGCAAAAGTTTATTTTG [XGTACX_negctrl_site531]”, 8.69 ± 0.47.
For “GAACGCCATTCACATAAAGGGATACATAAATAAATA [XGTACX_negctrl_site330]” the value was 8.4 ± 0.42; for “TTAAAAAAATATAATACACACCAAAAATATGCACAT [CACACA_site5209]”, 8.85 ± 0.35.
As for “ATAAAATGAACCTTTTGTACATATATATATATATAT [XGTACX_site4610]”, the “gcPBM binding intensity (ln)” value came out at 10.1 ± 0.57.
For “ATAAAAAAAGGACACACACACATATATTTATTTATA [CACACA_site7438]” the value was 8.66 ± 0.52; for “AATAAATATATATACACACCCATATATATATATATA [CACACA_site2595]”, 10.1 ± 0.42.
For “ACATAAATAAATTAATGTACATATATATTTGTATAT [XGTACX_site3160]” the value was 8.36 ± 0.28.
The same measure for “TTATTCTTTAACTAAAATTATATATATATATTATAC [CACACA_negctrl_site1597]”: 8.38 ± 0.34.
For the sequence “AACATATTTTTAAATACACACACATAAAAAAAAAAA [CACACA_site8279]”, the “gcPBM binding intensity (ln)” value came to 8.59 ± 0.5.
The same measure for “TTTGTGTAAAGAATCAGTACATATAATATATATATA [XGTACX_site1972]”: 9.34 ± 0.33; for “AAATTATAATTAGGAACACACATATATATATATATA [CACACA_site3098]”: 10.1 ± 0.33.
The same measure for “CCTTGCCCCAGGAGTTCACACACATAATAGATTGTC [CACACA_site8138]”: 8.82 ± 0.64; for “CTTCCTTAGGAATGTACACACATATATAATATGTTG [CACACA_site461]”: 8.53 ± 0.4; for “AAATTTGAAGAATATTGTACGCATAATAATTAAATA [XGTACX_site4300]”: 8.82 ± 0.41.
The same measure for “AATATAAGAATATATACACACATAAATACATACATA [CACACA_site4128]”: 8.6 ± 0.31; for “TTTATTATTATATTATTTTAATTTTTCTTTAGTACA [GTGCAC_negctrl_site392]”: 8.29 ± 0.32.
For the sequence “TTTATAAAAATGAACACACACATATATATATATATA [CACACA_site3493]”, the “gcPBM binding intensity (ln)” value stood at 10.4 ± 0.3.
For “ACAAGAACAGAACGTACACACACATATATATATATA [CACACA_site9143]” the value was 9.97 ± 0.39; for “AGCAAAAATTAAATAAATAAATATATATATATATAT [TGCATGCA_negctrl_site449]”, 10.2 ± 0.63; for “TTTTTTAAAAATATTATCATCGTAACAAGAAATCGA [CACACA_negctrl_site1111]”, 8.45 ± 0.4.
For “AAAACATCAAAAATGTGTACATATATATATATATAT [XGTACX_site8884]” the value was 10.3 ± 0.21.
For “AACTGATTATTTTTTTGTACATATATAATAATATAT [XGTACX_site5953]”, the “gcPBM binding intensity (ln)” value amounted to 8.61 ± 0.33.
For “TACAATATAAAATACACACGCACACCGAAAAAAAAA [CACACA_site5865]” the value was 8.53 ± 0.4; for “TCAATAAATATACATACATGCATACATACATACATA [TGCATGCA_site197]”, 8.72 ± 0.47.
